# Laboratory results reported in paper PMC7862700, “An all-to-all approach to the identification of sequence-specific readers for epigenetic DNA modifications on cytosine”.
# Legend:
# Assay in all cases: DAPPL (digital affinity profiling via proximity ligation, sequencing); 10 mM Tris-HCl pH 7.5, 50 mM NaCl, 1 mM DTT, 4% glycerol, room temperature, 30 min; GST-TFs on glutathione beads, 16-mer random dsDNA library, 0.1% formaldehyde crosslink after washing; high values mean tight binding
# FLI1 = biological target: T1, FLI1 (Homo sapiens, UniProt Q01543 1-452); settings: protein: recombinant; tags: N-terminal GST; dsDNA, one strand shown
# T1 sequence: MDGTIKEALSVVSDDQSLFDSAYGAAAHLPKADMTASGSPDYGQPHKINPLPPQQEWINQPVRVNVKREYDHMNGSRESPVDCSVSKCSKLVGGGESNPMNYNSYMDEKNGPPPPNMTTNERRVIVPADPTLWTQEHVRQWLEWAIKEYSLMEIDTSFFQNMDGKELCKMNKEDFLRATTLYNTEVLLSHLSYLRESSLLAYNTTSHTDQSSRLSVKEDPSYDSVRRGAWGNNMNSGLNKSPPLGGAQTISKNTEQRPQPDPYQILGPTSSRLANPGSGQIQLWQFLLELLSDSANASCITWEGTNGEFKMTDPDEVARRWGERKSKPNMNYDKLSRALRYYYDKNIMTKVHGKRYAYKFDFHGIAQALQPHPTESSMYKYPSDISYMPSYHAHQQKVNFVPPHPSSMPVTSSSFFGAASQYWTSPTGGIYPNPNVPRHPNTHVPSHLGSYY
# Method in brief: (§1)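 Yeast served to express human transcription factors as GST fusions, which were then captured on glutathione beads and labelled with DNA barcodes. Pooled with a tag-only sample, they were incubated with 200 nmole of a 16-mer random double-stranded DNA library for 30 min at room temperature in Tris/NaCl/DTT/glycerol buffer, washed, crosslinked with 0.1% formaldehyde, ligated by proximity, amplified by PCR and sequenced. Dividing each hexamer's read frequency for a factor by its frequency for the tag-only sample gives the binding signal.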
# ELK1 = biological target: T2, ELK1 (Homo sapiens, UniProt P19419 1-428); settings: protein: recombinant; tags: N-terminal GST; dsDNA, one strand shown
# T2 sequence: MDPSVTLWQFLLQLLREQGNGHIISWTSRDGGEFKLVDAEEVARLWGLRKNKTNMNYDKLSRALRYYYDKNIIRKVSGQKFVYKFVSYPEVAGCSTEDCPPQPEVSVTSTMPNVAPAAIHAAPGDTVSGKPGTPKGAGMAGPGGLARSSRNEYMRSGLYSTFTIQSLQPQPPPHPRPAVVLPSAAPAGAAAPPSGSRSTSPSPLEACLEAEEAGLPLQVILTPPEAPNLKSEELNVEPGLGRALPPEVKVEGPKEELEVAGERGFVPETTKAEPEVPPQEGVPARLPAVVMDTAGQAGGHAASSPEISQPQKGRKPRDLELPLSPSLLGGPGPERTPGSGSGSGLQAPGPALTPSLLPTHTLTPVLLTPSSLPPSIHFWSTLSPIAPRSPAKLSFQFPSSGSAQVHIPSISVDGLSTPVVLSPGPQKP
# Method in brief: as §1
# GABPA = biological target: T3, GABPA (Homo sapiens, UniProt Q06546 1-454); settings: protein: recombinant; tags: N-terminal GST; dsDNA, one strand shown
# T3 sequence: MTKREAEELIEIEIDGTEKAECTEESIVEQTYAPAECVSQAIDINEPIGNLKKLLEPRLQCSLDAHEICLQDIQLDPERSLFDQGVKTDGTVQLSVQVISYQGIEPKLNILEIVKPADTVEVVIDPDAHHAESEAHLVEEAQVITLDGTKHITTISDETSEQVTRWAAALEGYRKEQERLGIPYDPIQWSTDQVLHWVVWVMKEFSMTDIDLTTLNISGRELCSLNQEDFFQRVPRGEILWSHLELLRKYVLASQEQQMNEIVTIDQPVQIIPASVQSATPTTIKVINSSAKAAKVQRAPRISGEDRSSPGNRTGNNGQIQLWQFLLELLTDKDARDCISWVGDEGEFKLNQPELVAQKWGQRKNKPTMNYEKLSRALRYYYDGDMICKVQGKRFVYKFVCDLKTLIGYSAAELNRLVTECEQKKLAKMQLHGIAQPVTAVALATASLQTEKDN
# Method in brief: as §1
# ERG = biological target: T4, ERG (Homo sapiens, UniProt P11308 1-479); settings: protein: recombinant; tags: N-terminal GST; dsDNA, one strand shown
# T4 sequence: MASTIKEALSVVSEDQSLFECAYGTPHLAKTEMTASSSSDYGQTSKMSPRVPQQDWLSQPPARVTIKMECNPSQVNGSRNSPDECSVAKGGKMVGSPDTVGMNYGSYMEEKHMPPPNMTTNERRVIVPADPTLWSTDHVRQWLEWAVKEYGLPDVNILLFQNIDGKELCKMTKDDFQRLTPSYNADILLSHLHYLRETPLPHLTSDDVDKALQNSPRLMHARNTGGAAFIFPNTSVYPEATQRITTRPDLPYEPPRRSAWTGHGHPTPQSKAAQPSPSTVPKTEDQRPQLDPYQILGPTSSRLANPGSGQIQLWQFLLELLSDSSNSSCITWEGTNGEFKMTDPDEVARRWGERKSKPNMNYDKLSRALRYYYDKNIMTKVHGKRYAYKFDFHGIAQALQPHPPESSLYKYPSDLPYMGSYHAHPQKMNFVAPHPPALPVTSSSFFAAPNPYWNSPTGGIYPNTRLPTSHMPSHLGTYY
# Method in brief: as §1
# ELF1 = ELF1 (Homo sapiens, UniProt P32519 1-619); settings: protein: recombinant; tags: N-terminal GST; dsDNA, one strand shown
# Method in brief: as §1
# EHF = biological target: T5, EHF (Homo sapiens, UniProt Q9NZC4 1-300); settings: protein: recombinant; tags: N-terminal GST; dsDNA, one strand shown
# T5 sequence: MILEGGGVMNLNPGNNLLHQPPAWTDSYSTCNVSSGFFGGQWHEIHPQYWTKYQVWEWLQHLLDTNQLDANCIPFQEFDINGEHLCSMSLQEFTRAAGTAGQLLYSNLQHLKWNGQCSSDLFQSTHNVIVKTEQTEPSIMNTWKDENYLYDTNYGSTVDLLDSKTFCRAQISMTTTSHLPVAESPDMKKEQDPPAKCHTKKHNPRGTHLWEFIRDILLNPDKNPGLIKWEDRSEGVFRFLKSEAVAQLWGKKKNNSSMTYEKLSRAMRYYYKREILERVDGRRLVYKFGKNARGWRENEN
# Method in brief: as §1
# SPI1 = SPI1 (Homo sapiens, UniProt P17947 1-270); settings: protein: recombinant; tags: N-terminal GST; dsDNA, one strand shown
# Method in brief: as §1
# SPIB = SPIB (Homo sapiens, UniProt Q01892 1-262); settings: protein: recombinant; tags: N-terminal GST; dsDNA, one strand shown
# Method in brief: as §1
# ELK3 = biological target: T6, ELK3 (Homo sapiens, UniProt P41970 1-407); settings: protein: recombinant; tags: N-terminal GST; dsDNA, one strand shown
# T6 sequence: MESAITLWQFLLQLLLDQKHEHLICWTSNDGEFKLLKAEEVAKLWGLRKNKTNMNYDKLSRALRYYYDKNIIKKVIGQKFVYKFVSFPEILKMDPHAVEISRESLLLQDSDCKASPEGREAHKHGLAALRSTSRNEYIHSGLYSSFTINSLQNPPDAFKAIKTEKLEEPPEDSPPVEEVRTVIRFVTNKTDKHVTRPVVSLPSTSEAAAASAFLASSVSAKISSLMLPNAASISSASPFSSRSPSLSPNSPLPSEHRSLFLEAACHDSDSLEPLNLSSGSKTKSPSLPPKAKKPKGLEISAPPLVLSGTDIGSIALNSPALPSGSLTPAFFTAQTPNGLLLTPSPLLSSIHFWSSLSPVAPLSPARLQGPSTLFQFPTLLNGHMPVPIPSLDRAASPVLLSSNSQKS
# Method in brief: as §1
# FEV = biological target: T7, FEV (Homo sapiens, UniProt Q99581 1-238); settings: protein: recombinant; tags: N-terminal GST; dsDNA, one strand shown
# T7 sequence: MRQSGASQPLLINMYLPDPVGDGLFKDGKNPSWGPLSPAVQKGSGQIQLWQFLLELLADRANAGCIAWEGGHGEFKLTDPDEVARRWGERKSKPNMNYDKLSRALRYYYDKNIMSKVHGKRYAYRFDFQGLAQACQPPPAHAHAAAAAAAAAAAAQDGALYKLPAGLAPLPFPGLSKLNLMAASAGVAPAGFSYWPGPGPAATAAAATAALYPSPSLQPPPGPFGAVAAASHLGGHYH
# Method in brief: as §1
# ETV5 = ETV5 (Homo sapiens, UniProt P41161 1-510); settings: protein: recombinant; tags: N-terminal GST; dsDNA, one strand shown
# Method in brief: as §1
# HSF1 = HSF1 (Homo sapiens, UniProt Q00613 1-529); settings: protein: recombinant; tags: N-terminal GST; chain copies: 3; dsDNA, one strand shown
# Method in brief: as §1
# SPIC = biological target: T8, SPIC (Homo sapiens, UniProt Q8N5J4 1-248); settings: protein: recombinant; tags: N-terminal GST; dsDNA, one strand shown
# T8 sequence: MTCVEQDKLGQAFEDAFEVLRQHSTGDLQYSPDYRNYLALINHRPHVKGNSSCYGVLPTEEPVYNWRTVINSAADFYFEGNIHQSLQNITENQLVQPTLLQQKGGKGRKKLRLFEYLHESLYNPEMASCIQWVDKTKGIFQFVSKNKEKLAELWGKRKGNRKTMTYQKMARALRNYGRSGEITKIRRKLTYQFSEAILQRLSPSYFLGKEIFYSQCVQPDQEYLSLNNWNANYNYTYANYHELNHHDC
# Method in brief: as §1
# ELF4 = ELF4 (Homo sapiens, UniProt Q99607 1-663); settings: protein: recombinant; tags: N-terminal GST; dsDNA, one strand shown
# Method in brief: as §1
# ELK4 = biological target: T9, ELK4 (Homo sapiens, UniProt P28324-2 1-405); settings: protein: recombinant; tags: N-terminal GST; dsDNA, one strand shown
# T9 sequence: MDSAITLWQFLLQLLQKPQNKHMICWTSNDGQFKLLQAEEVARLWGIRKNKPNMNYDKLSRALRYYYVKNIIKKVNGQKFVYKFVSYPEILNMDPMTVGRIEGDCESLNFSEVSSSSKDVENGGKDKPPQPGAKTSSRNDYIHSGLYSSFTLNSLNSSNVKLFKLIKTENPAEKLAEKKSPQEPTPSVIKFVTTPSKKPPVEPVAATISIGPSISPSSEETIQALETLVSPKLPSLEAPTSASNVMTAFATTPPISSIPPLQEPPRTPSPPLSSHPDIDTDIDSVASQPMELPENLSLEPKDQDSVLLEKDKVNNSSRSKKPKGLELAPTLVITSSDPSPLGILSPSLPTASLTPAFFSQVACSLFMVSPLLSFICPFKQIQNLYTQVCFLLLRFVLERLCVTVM
# Method in brief: as §1
# ETV2 = biological target: T10, ETV2 (Homo sapiens, UniProt O00321 1-342); settings: protein: recombinant; tags: N-terminal GST; dsDNA, one strand shown
# T10 sequence: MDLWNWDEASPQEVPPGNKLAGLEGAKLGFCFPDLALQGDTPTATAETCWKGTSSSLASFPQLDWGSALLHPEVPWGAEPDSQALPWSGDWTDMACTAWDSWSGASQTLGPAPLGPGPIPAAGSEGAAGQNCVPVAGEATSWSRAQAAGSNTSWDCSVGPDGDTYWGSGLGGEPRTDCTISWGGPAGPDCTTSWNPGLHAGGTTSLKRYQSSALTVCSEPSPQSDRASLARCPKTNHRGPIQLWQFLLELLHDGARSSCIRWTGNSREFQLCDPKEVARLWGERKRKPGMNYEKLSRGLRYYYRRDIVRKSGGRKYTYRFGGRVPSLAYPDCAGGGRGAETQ
# Method in brief: as §1
# ELF3 = biological target: T11, ELF3 (Homo sapiens, UniProt P78545 1-371); settings: protein: recombinant; tags: N-terminal GST; dsDNA, one strand shown
# T11 sequence: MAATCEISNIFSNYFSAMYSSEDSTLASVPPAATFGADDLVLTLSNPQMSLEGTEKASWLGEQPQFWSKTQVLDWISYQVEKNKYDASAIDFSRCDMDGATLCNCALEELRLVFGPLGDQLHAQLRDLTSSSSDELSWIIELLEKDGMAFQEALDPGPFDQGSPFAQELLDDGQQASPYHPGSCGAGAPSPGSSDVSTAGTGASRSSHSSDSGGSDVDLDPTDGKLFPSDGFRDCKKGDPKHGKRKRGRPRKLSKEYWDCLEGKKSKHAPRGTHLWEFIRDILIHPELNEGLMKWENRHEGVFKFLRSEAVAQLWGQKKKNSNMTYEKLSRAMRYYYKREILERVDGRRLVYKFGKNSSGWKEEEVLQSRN
# Method in brief: as §1
# CRX = CRX (Homo sapiens, UniProt O43186 1-299); settings: protein: recombinant; tags: N-terminal GST; dsDNA, one strand shown
# Method in brief: as §1
# ETV1 = ETV1 (Homo sapiens, UniProt P50549 1-477); settings: protein: recombinant; tags: N-terminal GST; dsDNA, one strand shown
# Method in brief: as §1
# Sequence of ELF1 (P32519 whole entry): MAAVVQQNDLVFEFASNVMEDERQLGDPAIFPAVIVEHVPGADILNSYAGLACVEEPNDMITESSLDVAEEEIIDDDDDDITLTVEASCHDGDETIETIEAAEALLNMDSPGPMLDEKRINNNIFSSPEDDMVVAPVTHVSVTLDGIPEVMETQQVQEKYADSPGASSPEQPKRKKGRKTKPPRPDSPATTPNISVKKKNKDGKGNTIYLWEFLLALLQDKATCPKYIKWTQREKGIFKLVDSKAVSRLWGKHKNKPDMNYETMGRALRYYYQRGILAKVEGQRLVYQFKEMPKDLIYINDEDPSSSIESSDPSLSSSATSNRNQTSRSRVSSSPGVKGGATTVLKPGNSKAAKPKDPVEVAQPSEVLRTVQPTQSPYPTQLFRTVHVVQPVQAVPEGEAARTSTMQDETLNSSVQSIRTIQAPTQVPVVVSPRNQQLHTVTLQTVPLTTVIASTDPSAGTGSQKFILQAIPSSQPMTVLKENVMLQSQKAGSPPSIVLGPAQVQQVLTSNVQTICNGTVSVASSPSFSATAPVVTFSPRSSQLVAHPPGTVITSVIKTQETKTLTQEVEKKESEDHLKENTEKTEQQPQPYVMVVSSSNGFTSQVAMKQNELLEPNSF
# Sequence of ETV5 (P41161 whole entry): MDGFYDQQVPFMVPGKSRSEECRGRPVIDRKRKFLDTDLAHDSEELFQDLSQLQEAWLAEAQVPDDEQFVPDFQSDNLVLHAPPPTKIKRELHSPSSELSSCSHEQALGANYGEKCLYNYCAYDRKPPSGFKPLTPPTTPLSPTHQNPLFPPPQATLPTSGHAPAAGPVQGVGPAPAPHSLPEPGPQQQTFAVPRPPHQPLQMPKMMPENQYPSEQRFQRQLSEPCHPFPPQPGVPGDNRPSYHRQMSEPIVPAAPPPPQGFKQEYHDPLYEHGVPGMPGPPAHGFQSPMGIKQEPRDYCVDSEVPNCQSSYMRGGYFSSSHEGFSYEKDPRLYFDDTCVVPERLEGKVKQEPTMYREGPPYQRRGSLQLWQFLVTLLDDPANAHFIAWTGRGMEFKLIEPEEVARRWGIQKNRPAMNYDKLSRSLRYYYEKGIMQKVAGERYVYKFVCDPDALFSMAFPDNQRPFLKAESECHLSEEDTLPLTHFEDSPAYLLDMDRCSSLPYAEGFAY
# Sequence of CRX (O43186 whole entry): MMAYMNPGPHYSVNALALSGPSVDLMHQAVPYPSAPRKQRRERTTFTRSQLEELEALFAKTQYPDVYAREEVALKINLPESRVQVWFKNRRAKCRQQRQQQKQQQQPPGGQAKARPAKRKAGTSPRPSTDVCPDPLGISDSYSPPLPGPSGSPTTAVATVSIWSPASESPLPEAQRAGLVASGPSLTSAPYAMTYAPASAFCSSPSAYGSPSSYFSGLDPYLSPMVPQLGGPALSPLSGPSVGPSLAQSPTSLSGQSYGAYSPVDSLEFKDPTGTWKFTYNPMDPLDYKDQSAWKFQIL
# Sequence of ETV1 (P50549 whole entry): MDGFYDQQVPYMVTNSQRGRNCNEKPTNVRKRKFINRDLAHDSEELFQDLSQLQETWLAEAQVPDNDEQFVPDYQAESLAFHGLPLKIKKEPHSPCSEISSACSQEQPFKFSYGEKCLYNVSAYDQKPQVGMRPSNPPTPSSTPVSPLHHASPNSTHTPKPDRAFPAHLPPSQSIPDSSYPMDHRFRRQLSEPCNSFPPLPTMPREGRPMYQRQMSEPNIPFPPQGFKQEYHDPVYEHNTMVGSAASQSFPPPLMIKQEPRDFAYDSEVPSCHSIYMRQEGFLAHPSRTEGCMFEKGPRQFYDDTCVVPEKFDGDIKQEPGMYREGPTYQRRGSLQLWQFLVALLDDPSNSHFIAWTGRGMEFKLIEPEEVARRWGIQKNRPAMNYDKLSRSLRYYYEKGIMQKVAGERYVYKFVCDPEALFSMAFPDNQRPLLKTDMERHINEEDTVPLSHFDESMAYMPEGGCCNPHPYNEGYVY
# Sequence of ELF4 (Q99607 whole entry): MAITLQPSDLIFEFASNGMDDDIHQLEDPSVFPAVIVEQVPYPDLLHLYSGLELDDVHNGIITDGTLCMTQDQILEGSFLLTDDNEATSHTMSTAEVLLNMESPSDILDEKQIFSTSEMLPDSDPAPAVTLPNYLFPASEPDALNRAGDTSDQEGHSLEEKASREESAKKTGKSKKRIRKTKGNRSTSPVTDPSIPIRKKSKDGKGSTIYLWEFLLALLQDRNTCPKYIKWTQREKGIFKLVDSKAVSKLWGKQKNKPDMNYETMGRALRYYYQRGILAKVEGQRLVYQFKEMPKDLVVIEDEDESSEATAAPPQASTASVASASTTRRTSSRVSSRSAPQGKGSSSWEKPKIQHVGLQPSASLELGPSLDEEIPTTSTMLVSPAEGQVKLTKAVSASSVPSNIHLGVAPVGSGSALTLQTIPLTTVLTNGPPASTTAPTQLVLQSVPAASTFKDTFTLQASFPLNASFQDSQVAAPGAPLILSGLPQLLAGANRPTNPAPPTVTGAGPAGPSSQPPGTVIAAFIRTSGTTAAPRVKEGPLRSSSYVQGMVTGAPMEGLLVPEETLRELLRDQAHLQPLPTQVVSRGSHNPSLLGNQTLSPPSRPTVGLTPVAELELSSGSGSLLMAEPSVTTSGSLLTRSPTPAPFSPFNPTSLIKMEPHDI
# Sequence of SPIB (Q01892 whole entry): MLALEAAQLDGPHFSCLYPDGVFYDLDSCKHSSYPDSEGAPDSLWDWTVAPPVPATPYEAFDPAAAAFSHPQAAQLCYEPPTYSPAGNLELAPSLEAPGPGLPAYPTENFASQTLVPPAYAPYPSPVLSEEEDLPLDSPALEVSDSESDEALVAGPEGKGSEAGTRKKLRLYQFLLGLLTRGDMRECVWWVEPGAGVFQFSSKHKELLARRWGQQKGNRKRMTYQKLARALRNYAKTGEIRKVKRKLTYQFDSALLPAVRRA
# Sequence of HSF1 (Q00613 whole entry): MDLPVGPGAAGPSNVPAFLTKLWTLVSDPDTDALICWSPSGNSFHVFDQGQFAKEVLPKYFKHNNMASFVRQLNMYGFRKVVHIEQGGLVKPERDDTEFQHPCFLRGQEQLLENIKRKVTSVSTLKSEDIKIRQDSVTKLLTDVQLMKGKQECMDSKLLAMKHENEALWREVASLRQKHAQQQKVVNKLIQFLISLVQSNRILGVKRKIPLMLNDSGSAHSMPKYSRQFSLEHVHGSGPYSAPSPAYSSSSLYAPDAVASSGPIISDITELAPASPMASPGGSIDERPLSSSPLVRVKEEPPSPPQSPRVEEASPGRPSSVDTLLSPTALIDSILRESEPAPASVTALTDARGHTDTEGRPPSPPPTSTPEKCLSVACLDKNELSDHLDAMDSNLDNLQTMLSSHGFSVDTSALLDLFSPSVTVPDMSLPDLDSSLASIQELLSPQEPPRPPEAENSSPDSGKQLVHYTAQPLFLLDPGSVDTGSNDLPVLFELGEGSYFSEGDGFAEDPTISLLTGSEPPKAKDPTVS
sequence,measurement,setting,value
ATTGAT,binding signal,FLI1,"1.28 fold enrichment (6-mer frequency, TF over GST control)"
same,binding signal,ELK1,"1.35 fold enrichment (6-mer frequency, TF over GST control)"
same,binding signal,GABPA,"1.39 fold enrichment (6-mer frequency, TF over GST control)"
same,binding signal,ERG,"1.33 fold enrichment (6-mer frequency, TF over GST control)"
same,binding signal,ELF1,"1.31 fold enrichment (6-mer frequency, TF over GST control)"
same,binding signal,EHF,"1.17 fold enrichment (6-mer frequency, TF over GST control)"
same,binding signal,SPI1,"1.24 fold enrichment (6-mer frequency, TF over GST control)"
same,binding signal,SPIB,"1.16 fold enrichment (6-mer frequency, TF over GST control)"
same,binding signal,ELK3,"1.33 fold enrichment (6-mer frequency, TF over GST control)"
same,binding signal,FEV,"1.25 fold enrichment (6-mer frequency, TF over GST control)"
same,binding signal,ETV5,"1.2 fold enrichment (6-mer frequency, TF over GST control)"
same,binding signal,HSF1,"1.37 fold enrichment (6-mer frequency, TF over GST control)"
same,binding signal,SPIC,"1.42 fold enrichment (6-mer frequency, TF over GST control)"
same,binding signal,ELF4,"1.32 fold enrichment (6-mer frequency, TF over GST control)"
same,binding signal,ELK4,"1.38 fold enrichment (6-mer frequency, TF over GST control)"
same,binding signal,ETV2,"1.3 fold enrichment (6-mer frequency, TF over GST control)"
same,binding signal,ELF3,"1.22 fold enrichment (6-mer frequency, TF over GST control)"
same,binding signal,CRX,"1.46 fold enrichment (6-mer frequency, TF over GST control)"
same,binding signal,ETV1,"1.39 fold enrichment (6-mer frequency, TF over GST control)"
